Test systems include HCT-15 colon; HT29 colon; SNB-75 CNS; SNB-19 CNS; U251 CNS; PC-3 prostate; SK-MEL-5 melanoma; UACC-62 melanoma; LOX IMVI melanoma; SK-MEL-28 melanoma; SK-MEL-2 melanoma; EKVX NSCLC; SN12C renal; UO-31 renal; TK-10 renal; ACHN renal; CAKI-1 renal; A498 renal; CCRF-CEM leukemia; MOLT-4 leukemia.
Common to all, as to test: NCI-60 one-dose screen, 48 h (100 = growth as untreated, 0 = no growth, -100 = all killed)
Holding throughout (settings): 10 µM unless noted

About 83,000 compounds went through this panel and 20% of them were active in at least one assay; those are over-represented in the sample as a whole.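 Each cell line was grown in a 96-well plate and treated with one concentration of compound for 48 hours. Values below 10 were considered active.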 Unmarked numbers belong to inactive results. Activity calls are given as the source filed them.

Take `COc1cc2c(cc1OC)C(Sc1ccc(C)cc1)c1c(nc(N)c(C#N)c1N)O2` (stereo not given): the growth was -74.3% (active) in the assay on HCT-15 colon; -21.2% (active) in the assay with HT29 colon; 29% with SNB-75 CNS; -68.9% (active) with SNB-19 CNS; -69.9% (active) in the assay on U251 CNS; -71.1% (active) in the assay with PC-3 prostate. Further, the growth with SK-MEL-5 melanoma was -94.6% (active); with UACC-62 melanoma, -45% (active); in the assay with LOX IMVI melanoma, -90.5% (active); with SK-MEL-28 melanoma, -80.3% (active); in the assay with SK-MEL-2 melanoma, -20% (active); in the assay with EKVX NSCLC, -84.3% (active). For the same compound, the growth in the assay with SN12C renal is -64.3% (active); in the assay on UO-31 renal, -99.7% (active); in the assay on TK-10 renal, -63.6% (active); with ACHN renal, -95.8% (active); in the assay with CAKI-1 renal, -62.9% (active); with A498 renal, -54.7% (active). The growth with CCRF-CEM leukemia is 2.14% (active); with MOLT-4 leukemia, -9.07% (active).
With `Cc1ccc(-c2cc3nc(C(Cl)Cl)nc(-c4cccs4)n3n2)cc1`, the growth in the assay with HCT-15 colon was 61.7%; with HT29 colon, 39.2%; with SNB-75 CNS, 110%; in the assay with SNB-19 CNS, 63.8%; in the assay on U251 CNS, 39.4%; in the assay with PC-3 prostate it was 66.5%. Besides, the growth in the assay with SK-MEL-5 melanoma was 96.8%; in the assay on UACC-62 melanoma it was 78.9%; with LOX IMVI melanoma it was 96.2%; in the assay on SK-MEL-28 melanoma, 87.4%; with SK-MEL-2 melanoma it was 105%; in the assay on EKVX NSCLC, 66.3%. Also, the growth in the assay with SN12C renal was 85.9%; with UO-31 renal it was 70.7%; with TK-10 renal it was 141%; in the assay with ACHN renal, 21%; in the assay with CAKI-1 renal, 55.6%; with A498 renal, 84.3%. In addition, the growth in the assay with CCRF-CEM leukemia was 104%; in the assay with MOLT-4 leukemia, 98.6%.
Take `CCN1CCN(Cc2ccc(C(=O)Nc3ccc(C)c(Oc4ccc(-c5[nH]nc6ncnc(N)c56)cc4)c3)cc2C(F)(F)F)CC1`: the growth is 68.6% with HCT-15 colon; 17% in the assay on HT29 colon; 95.8% in the assay with SNB-75 CNS; 101% in the assay with SNB-19 CNS; 89.4% with U251 CNS; 70.7% in the assay on PC-3 prostate. The growth was 76.1% in the assay on SK-MEL-5 melanoma; 89.1% in the assay on UACC-62 melanoma; 57.2% in the assay on LOX IMVI melanoma; 75.4% with SK-MEL-28 melanoma; 90% with SK-MEL-2 melanoma; 106% in the assay on EKVX NSCLC. The growth in the assay with SN12C renal was 86.5%; with UO-31 renal it was 84.4%; with TK-10 renal it was 117%; in the assay on ACHN renal it was 91.9%; in the assay with CAKI-1 renal it was 88.3%; in the assay with A498 renal, 98.4%. In addition, the growth in the assay with CCRF-CEM leukemia was 31%; in the assay with MOLT-4 leukemia, 67.4%.
Turning to `COC(=O)C1(C)CCC[C@]2(C)[C@H]3C[C@H]4C(C(C)C)=C[C@]3(CC[C@@H]12)[C@H]1[C@@H]4[C@@H](OC(=O)c2ccco2)CC[C@@H]1OC(=O)c1ccco1` (stereo not given in full), the growth is 107% with HCT-15 colon; 116% in the assay on HT29 colon; 97.8% with SNB-75 CNS; 98.4% in the assay with SNB-19 CNS; 100% in the assay on U251 CNS; 87.9% in the assay with PC-3 prostate. Also, the growth is 102% in the assay on SK-MEL-5 melanoma; 92.6% in the assay on UACC-62 melanoma; 111% in the assay on LOX IMVI melanoma; 104% in the assay with SK-MEL-28 melanoma; 107% in the assay with SK-MEL-2 melanoma; 99.1% in the assay with EKVX NSCLC. Besides, the growth is 101% in the assay with SN12C renal; 101% with UO-31 renal; 105% in the assay on TK-10 renal; 112% in the assay on ACHN renal; 95.8% in the assay with CAKI-1 renal; 115% in the assay on A498 renal. For the same compound, the growth with CCRF-CEM leukemia was 105%; in the assay on MOLT-4 leukemia, 103%.
As to `CCOC(=O)C(=O)CC(=O)N1C(=S)NC(=O)C1CC(C)C` (stereo not given), the growth with HCT-15 colon is 94.8%; with HT29 colon it was 113%; with SNB-75 CNS it was 100%; in the assay with SNB-19 CNS it was 99.9%; in the assay on U251 CNS, 105%; with PC-3 prostate, 103%. The growth in the assay on SK-MEL-5 melanoma was 95.6%; in the assay with UACC-62 melanoma it was 96.3%; in the assay on LOX IMVI melanoma, 98%; in the assay with SK-MEL-28 melanoma it was 99.6%; in the assay on SK-MEL-2 melanoma, 111%; in the assay with EKVX NSCLC it was 98.2%. The growth in the assay with SN12C renal was 97.6%; in the assay on UO-31 renal it was 84%; in the assay on TK-10 renal, 106%; with ACHN renal, 103%; with CAKI-1 renal, 102%; in the assay with A498 renal, 98.6%. Further, the growth in the assay with CCRF-CEM leukemia was 100%; in the assay with MOLT-4 leukemia it was 108%.
With `CCn1c(SCC(=O)Nc2cccc(C(=O)/C=C/c3ccccc3Cl)c2)nc2ccccc2c1=O`, the growth is 55.2% in the assay on HCT-15 colon; 67.1% in the assay with HT29 colon; 89.5% with SNB-75 CNS; 82.3% with SNB-19 CNS; 73.4% in the assay with U251 CNS; 75.4% in the assay with PC-3 prostate. Besides, the growth with SK-MEL-5 melanoma is 93.5%; in the assay with UACC-62 melanoma, 79.9%; in the assay with LOX IMVI melanoma it was 27.6%; with SK-MEL-28 melanoma, 98.3%; in the assay with SK-MEL-2 melanoma it was 110%; in the assay on EKVX NSCLC, 85.8%. Moreover, the growth in the assay with SN12C renal was 88.4%; with UO-31 renal, 68%; with TK-10 renal, 125%; in the assay with ACHN renal, 97%; in the assay with CAKI-1 renal, 84.6%; in the assay on A498 renal it was 94%. Besides, the growth is 77.8% in the assay on CCRF-CEM leukemia and 93.2% in the assay on MOLT-4 leukemia.
For `COc1ccc2c(c1)Oc1nc(N)c(C#N)c(N)c1C2Sc1ccc(C)cc1` (stereo not given), the growth with HCT-15 colon was -82.5% (active); in the assay on HT29 colon, -26.8% (active); with SNB-75 CNS it was 88.7%; in the assay with SNB-19 CNS, 7.65% (active); in the assay with U251 CNS, 0.124% (active); in the assay with PC-3 prostate, -43.8% (active). For the same compound, the growth is -25.1% (active) in the assay on SK-MEL-5 melanoma; 9.86% (active) in the assay with UACC-62 melanoma; -98.4% (active) in the assay on LOX IMVI melanoma; -25.9% (active) in the assay on SK-MEL-28 melanoma; -36.4% (active) in the assay on SK-MEL-2 melanoma; 19.3% with EKVX NSCLC. Besides, the growth was 0.951% (active) with SN12C renal; -81.6% (active) in the assay with UO-31 renal; -23.4% (active) in the assay with TK-10 renal; -96.9% (active) with ACHN renal; -7.52% (active) with CAKI-1 renal; 33.4% in the assay with A498 renal. Moreover, the growth in the assay with CCRF-CEM leukemia was -16.1% (active); in the assay with MOLT-4 leukemia, -12.9% (active).
As to `Cc1cccc2c3c(sc12)C(c1ccc(F)cc1)C(C#N)=C(/N=C/c1ccc(Cl)cc1)O3` (stereo not given), the growth in the assay with HCT-15 colon is 3.92% (active); in the assay on HT29 colon, -28.5% (active); with SNB-75 CNS, 29.5%; in the assay with SNB-19 CNS it was 26.4%; in the assay with U251 CNS, 4.91% (active); in the assay on PC-3 prostate it was 13.6%. Further, the growth with SK-MEL-5 melanoma was 5.84% (active); with UACC-62 melanoma, 18%; in the assay with LOX IMVI melanoma, 9.59% (active); with SK-MEL-28 melanoma, 62.2%; with SK-MEL-2 melanoma it was -5.29% (active); with EKVX NSCLC, 47.8%. The growth in the assay on SN12C renal is 25.5%; in the assay on UO-31 renal, 34.6%; with TK-10 renal, 106%; in the assay on ACHN renal, 25.7%; in the assay with CAKI-1 renal, 33.9%; with A498 renal, -20.2% (active). The growth was 13.5% with CCRF-CEM leukemia and 15.2% with MOLT-4 leukemia.

The record behind these values is PubChem BioAssay (NCI).
